These results are taken from PubChem BioAssay (EPA / NIEHS).

Records with an inconclusive call do not appear. More than one record can exist for a structure, and the calls need not agree. Active and inactive are the calls of the source. Rule for the calls, unless noted: active = hit-call score of the fitted dose curve at least 0.9, where 1 is the maximum; inconclusive = response in the unintended direction; inactive = score below 0.9.

Assay [1] is described as follows: ATG_M_61_CIS: Attagene CIS-FACTORIAL HepG2 Assay for M61 Transcription Factor (Internal Marker) (AID 2282937; active = hit-call score of the fitted dose curve at least 0.9, where 1 is the maximum; inactive = score below 0.9). Conditions: HepG2 Attagene CIS-FACTORIAL M61 internal marker reporter; actives raise or lower the signal. Put shortly: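 Fluorescence from labelled cDNA fragments, separated by capillary electrophoresis, quantifies reporter induction. HepG2 cells bearing transiently transfected cis-promoter MRTUs were incubated with test chemical for 24 h; DMSO defined baseline for gain/loss fitting.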

A short description of assay [2]: ATG_EGR_CIS: Attagene CIS-FACTORIAL HepG2 Assay for human Early Growth Response 1 (EGR1) (AID 2282938; active = hit-call score of the fitted dose curve at least 0.9, where 1 is the maximum; inactive = score below 0.9). Conditions: HepG2 Attagene CIS-FACTORIAL EGR reporter mRNA; actives raise or lower the signal. An outline of the steps: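 Cell-based multiplex transcription assay: HepG2 carrying transfected cis-element reporter units, 24 h chemical treatment. Fluorescence from capillary electrophoresis of RT-PCR products gives mRNA levels; fitting is bidirectional relative to DMSO.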

Assay [3] can be described thus: ATG_GRE_CIS: Attagene CIS-FACTORIAL HepG2 Assay for human Glucocorticoid Response Elements (GRE) (AID 2282947; active = hit-call score of the fitted dose curve at least 0.9, where 1 is the maximum; inactive = score below 0.9). Conditions: HepG2 GRE cis-reporter, Attagene multiplex mRNA; actives raise or lower the signal. Put shortly:
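Assay uses human hepatoma HepG2 cells transfected with cis-promoter reporter units, exposed 24 h. mRNA from reporters detected by RT-PCR plus capillary electrophoresis; DMSO serves as negative control and baseline.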

Assay [4] in a line: ATG_M_06_CIS: Attagene CIS-FACTORIAL HepG2 Assay for M06 Transcription Factor (Internal Marker) (AID 2282950; active = hit-call score of the fitted dose curve at least 0.9, where 1 is the maximum; inactive = score below 0.9). Conditions: HepG2 Attagene CIS-FACTORIAL M06 internal marker reporter; actives raise or lower the signal. An outline of the steps: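 One of many multiplexed endpoints: HepG2 reporter mRNA after 24 h dosing, detected by RT-PCR and capillary electrophoresis fluorescence; gain or loss of signal analysed against DMSO.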

Assay [5] can be described thus: ATG_PPRE_CIS: Attagene CIS-FACTORIAL HepG2 Assay for human Peroxisome Proliferator-activated Response Element (PPRE) (AID 2282958; active = hit-call score of the fitted dose curve at least 0.9, where 1 is the maximum; inactive = score below 0.9). Conditions: HepG2 PPRE cis-element reporter, Attagene transcription factor profiling; actives raise or lower the signal. An outline of the steps: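 Multiplexed reporter transcription units under cis-regulatory promoters were transfected into HepG2 cells to capture endogenous factor activity. A 24 h incubation preceded RNA isolation and fluorescent RT-PCR fragment analysis.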

Assay [6] can be described thus: ATG_TGFb_CIS: Attagene CIS-FACTORIAL HepG2 Assay for human Transforming Growth Factor (TGF) (AID 2282967; active = hit-call score of the fitted dose curve at least 0.9, where 1 is the maximum; inactive = score below 0.9). Conditions: HepG2 Attagene CIS TGFb reporter, mRNA transcription; actives raise or lower the signal. An outline of the steps:
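After a 24-hour incubation with compound, transfected HepG2 cells were lysed for RNA; reporter cDNA was amplified, fluorescently end-labeled and separated by CE. DMSO served as baseline for bidirectional fits.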

Assay [7] is described as follows: ATG_M_19_TRANS: Attagene TRANS-FACTORIAL HepG2 Assay for M19 Transcription Factor (Internal Marker) (AID 2282974). Conditions: HepG2 Attagene TRANS-FACTORIAL M19 internal marker reporter. An outline of the steps: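 Measured here: internal-marker reporter transcript from HepG2 cells transfected with MRTUs, harvested at 24 h. cDNA PCR products were 6-FAM labelled by primer extension, cut with HpaI for 2 h at 37 C, and resolved by CE.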

Assay [8] deals with Hepatocyte nuclear factor 4-alpha (Homo sapiens) (UniProt P41235). The assay is described as follows: ATG_HNF4a_TRANS: Attagene TRANS-FACTORIAL HepG2 Assay for human Hepatocyte Nuclear Factor 4 alpha (HNF4a) (AID 2282982). Conditions: HepG2 HNF4a transactivation reporter, mRNA readout. An outline of the steps:
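Transfected HepG2 reporter cells are dosed for 24 h; reporter RNA is reverse-transcribed, amplified, fluorescently labelled and HpaI-digested before CE sizing. Positive-direction fit against DMSO.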

The nature of assay [9]: ATG_M_06_TRANS: Attagene TRANS-FACTORIAL HepG2 Assay for M06 Transcription Factor (Internal Marker) (AID 2282983). Conditions: HepG2 Attagene TRANS M06 internal marker reporter. Put shortly: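 HepG2 cells transiently transfected with multiplexed GAL4-UAS reporter transcription units; after 24 h compound exposure, reporter mRNA measured by RT-PCR, FAM-labelled primer extension, HpaI digestion and capillary electrophoresis. Gain-of-signal fitted versus DMSO baseline; background control readout.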

For assay [10], the target named is Nuclear respiratory factor 1 (Homo sapiens) (UniProt Q16656). Nature of the assay: ATG_NRF1_CIS: Attagene CIS-FACTORIAL HepG2 Assay for human Nuclear Respiratory Factor 1 (NRF1) Orphan Gene (AID 2282987; active = hit-call score of the fitted dose curve at least 0.9, where 1 is the maximum; inactive = score below 0.9). Conditions: HepG2 NRF1 cis-element reporter, Attagene multiplex; actives raise or lower the signal. An outline of the steps:
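Transcriptional reporter readout, one component of a 52-endpoint multiplexed HepG2 panel. Exposure 24 h; mRNA detected via RT-PCR and fluorescent capillary electrophoresis; fitting in both directions against DMSO.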

The nature of assay [11]: ATG_NFI_CIS: Attagene CIS-FACTORIAL HepG2 Assay for human Nuclear Factor I (NFI) (AID 2282989; active = hit-call score of the fitted dose curve at least 0.9, where 1 is the maximum; inactive = score below 0.9). Conditions: HepG2 cis-regulatory reporter, NFI response element transcription; actives raise or lower the signal. Put shortly:
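Reporter transcription driven by endogenous transcription factors in HepG2 cells; 24 h treatment. Quantitation by labelled RT-PCR fragments on capillary electrophoresis, gain- or loss-of-signal relative to DMSO.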

In assay [12] the target is Nuclear receptor subfamily 1 group I member 2 (Homo sapiens) (UniProt O75469). Nature of the assay: ATG_PXR_TRANS: Attagene TRANS-FACTORIAL HepG2 Assay for human Pregnane X Receptor (PXR) (AID 2283008). Put shortly:
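Measures mRNA induction of a GAL4-UAS-driven reporter in human HepG2 cells transiently expressing PXR fused to Gal4, following 24 h treatment. DMSO served as negative control and baseline.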

Assay [13] addresses human Retinoid X Receptor beta (RXRb), RXRB (gene 6257) (UniProt P28702). The assay is described as follows: ATG_RXRb_TRANS: Attagene TRANS-FACTORIAL HepG2 Assay for human Retinoid X Receptor beta (RXRb) (AID 2283013). Put shortly: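 HepG2 cells transiently transfected with multiplexed reporter units driven by GAL4-UAS and exogenous chimeric NR-Gal4 proteins; treated 24 h. Reporter mRNA measured by RT-PCR, 6-FAM labelling and capillary electrophoresis; gain-of-signal fitted versus DMSO baseline.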

Assay [14] is described as follows: ATG_RORE_CIS: Attagene CIS-FACTORIAL HepG2 Assay for human RAR-related Orphan Receptor Element (RORE) (AID 2282959; active = hit-call score of the fitted dose curve at least 0.9, where 1 is the maximum; inactive = score below 0.9). Conditions: HepG2 Attagene cis-factorial RORE reporter, mRNA; actives raise or lower the signal. Put shortly: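 Fluorescence intensity of reporter-specific cDNA fragments, separated by capillary electrophoresis, gives the signal. Source: HepG2 liver cells transiently transfected with cis-element reporters and exposed 24 h; DMSO-normalized bidirectional fit.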

The target of assay [15] is Retinoic acid receptor RXR-alpha (Homo sapiens) (UniProt P19793). Nature of the assay: ATG_RXRa_TRANS: Attagene TRANS-FACTORIAL HepG2 Assay for human Retinoid X Receptor alpha (RXRa) (AID 2283012). Put shortly: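 HepG2 cells transiently transfected with multiplexed GAL4-UAS reporter units and chimeric NR-GAL4 fusions, dosed 24 h. Reporter mRNA measured by RT-PCR, FAM labelling, HpaI digestion and capillary electrophoresis; gain-of-signal fitted relative to DMSO baseline.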

For assay [16], the target named is Cellular tumor antigen p53 (Homo sapiens) (UniProt P04637). The assay is described as follows: TOX21_p53_BLA_p2_ratio: Tox21 HCT-116 p53 Agonism Beta-lactamase Assay, Ratio, Phase 2 (AID 2283592). Put shortly:
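HCT116 cells carrying a p53-responsive beta-lactamase reporter were plated, incubated 5 h at 37C, then dosed with compounds in DMSO (217-fold dilution) for 16 h. CCF4-AM substrate was added for 2 h at room temperature; the 460/530 nm emission ratio gave gain-of-signal activity relative to DMSO.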

Assay [17] has the same target. Nature of the assay: TOX21_p53_BLA_p5_ratio: Tox21 HCT-116 p53 Agonism Beta-lactamase Assay, Ratio, Phase 5 (AID 2283599). Put shortly: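 Beta-lactamase reporter ratio (blue 460 nm over green 530 nm, 405 nm excitation) after 2 h CCF4-AM loading, in HCT-116 cells exposed 16 h at 37 C to compounds pinned at 217-fold dilution. Increases relative to DMSO baseline scored.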

For assay [18] the target is unchanged. The assay is described as follows: TOX21_p53_BLA_p3_ratio: Tox21 HCT-116 p53 Agonism Beta-lactamase Assay, Ratio, Phase 3 (AID 2283596). An outline of the steps:
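HCT116 p53-bla cells (4000/well) given compound in DMSO (217-fold dilution) after 5 h, incubated 16 h at 37C. CCF4-AM substrate 2 h at room temperature; 460/530 nm emission ratio, gain fitted against DMSO.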

The nature of assay [19]: TOX21_p53_BLA_p5_viability: Viability Assessment in the Tox21 HCT-116 p53 Agonism Beta-lactamase Assay, Phase 5 (AID 2283600). An outline of the steps:
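Cells were plated at 4000/well, rested 5 h at 37C, then given compounds in DMSO (217-fold dilution) for 16 h at 37C, 5% CO2. Following the CCF4-AM beta-lactamase read, CellTiter-Glo was added and luminescence was read after 30 min at room temperature.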

For assay [20], the target named is Cellular tumor antigen p53 (Homo sapiens) (UniProt P04637). The assay is described as follows: TOX21_p53_BLA_p4_ratio: Tox21 HCT-116 p53 Agonism Beta-lactamase Assay, Ratio, Phase 4 (AID 2283601). Put shortly:
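Signal is the blue/green (460nm/530nm) ratio of cleaved versus uncleaved CCF4-AM substrate, read after 2 h substrate loading. Cells were HCT116 carrying the p53-responsive beta-lactamase reporter, dosed 16 h at 37C, 5% CO2; CellTiter-Glo measured in parallel.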

Chain of Nuclear receptor subfamily 1 group I member 2 (Homo sapiens) (O75469 whole entry, looked up, the tested form may be a part): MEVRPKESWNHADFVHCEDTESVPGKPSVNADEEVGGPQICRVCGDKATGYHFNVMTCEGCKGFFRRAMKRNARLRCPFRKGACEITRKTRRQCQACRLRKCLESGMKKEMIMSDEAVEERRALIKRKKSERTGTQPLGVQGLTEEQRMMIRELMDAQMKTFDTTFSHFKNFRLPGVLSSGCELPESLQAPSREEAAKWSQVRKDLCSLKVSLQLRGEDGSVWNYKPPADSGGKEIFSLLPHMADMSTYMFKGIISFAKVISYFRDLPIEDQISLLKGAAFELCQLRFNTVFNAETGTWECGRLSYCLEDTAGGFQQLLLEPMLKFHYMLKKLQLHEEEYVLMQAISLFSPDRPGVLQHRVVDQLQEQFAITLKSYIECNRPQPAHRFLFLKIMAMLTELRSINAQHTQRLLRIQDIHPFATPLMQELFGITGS
Chain of Cellular tumor antigen p53 (Homo sapiens) (P04637 whole entry, looked up): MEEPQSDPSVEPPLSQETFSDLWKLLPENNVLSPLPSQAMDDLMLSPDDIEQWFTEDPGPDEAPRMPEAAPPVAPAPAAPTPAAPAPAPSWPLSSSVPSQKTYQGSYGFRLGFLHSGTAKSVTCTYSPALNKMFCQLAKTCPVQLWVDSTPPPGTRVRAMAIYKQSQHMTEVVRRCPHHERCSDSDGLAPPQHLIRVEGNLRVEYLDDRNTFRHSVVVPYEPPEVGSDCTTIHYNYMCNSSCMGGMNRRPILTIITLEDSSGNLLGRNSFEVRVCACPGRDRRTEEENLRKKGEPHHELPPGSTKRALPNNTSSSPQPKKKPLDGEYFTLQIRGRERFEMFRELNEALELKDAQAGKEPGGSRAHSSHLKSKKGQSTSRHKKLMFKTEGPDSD
Chain of Nuclear respiratory factor 1 (Homo sapiens) (Q16656 whole entry, looked up): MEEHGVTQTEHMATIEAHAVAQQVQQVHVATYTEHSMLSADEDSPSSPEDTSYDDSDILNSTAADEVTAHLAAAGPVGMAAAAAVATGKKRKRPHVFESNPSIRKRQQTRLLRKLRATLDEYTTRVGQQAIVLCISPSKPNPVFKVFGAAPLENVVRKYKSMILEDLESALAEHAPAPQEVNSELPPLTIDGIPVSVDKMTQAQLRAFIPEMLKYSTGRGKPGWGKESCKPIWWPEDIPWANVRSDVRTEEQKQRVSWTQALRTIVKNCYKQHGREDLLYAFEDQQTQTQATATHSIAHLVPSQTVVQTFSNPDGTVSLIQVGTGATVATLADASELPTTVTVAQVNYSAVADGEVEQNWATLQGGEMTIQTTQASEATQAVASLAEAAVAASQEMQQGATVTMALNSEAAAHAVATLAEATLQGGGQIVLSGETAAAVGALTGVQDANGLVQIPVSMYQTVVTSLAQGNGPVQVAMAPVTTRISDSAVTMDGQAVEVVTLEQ
Chain of Retinoic acid receptor RXR-alpha (Homo sapiens) (P19793 whole entry, looked up, the tested form may be a part): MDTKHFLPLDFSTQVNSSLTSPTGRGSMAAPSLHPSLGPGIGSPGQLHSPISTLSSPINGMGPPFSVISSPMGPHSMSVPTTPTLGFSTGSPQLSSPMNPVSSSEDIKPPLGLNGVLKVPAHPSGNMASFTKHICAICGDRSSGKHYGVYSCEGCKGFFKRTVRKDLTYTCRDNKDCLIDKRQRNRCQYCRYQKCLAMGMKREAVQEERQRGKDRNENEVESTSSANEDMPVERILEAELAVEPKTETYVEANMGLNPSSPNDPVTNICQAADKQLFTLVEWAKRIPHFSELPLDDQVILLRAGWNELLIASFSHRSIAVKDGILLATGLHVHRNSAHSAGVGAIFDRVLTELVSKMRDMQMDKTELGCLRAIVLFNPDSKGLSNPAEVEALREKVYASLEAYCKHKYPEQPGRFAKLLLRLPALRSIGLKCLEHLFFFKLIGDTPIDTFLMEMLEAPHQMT
Chain of human Retinoid X Receptor beta (RXRb), RXRB (gene 6257) (P28702 whole entry, looked up, the tested form may be a part): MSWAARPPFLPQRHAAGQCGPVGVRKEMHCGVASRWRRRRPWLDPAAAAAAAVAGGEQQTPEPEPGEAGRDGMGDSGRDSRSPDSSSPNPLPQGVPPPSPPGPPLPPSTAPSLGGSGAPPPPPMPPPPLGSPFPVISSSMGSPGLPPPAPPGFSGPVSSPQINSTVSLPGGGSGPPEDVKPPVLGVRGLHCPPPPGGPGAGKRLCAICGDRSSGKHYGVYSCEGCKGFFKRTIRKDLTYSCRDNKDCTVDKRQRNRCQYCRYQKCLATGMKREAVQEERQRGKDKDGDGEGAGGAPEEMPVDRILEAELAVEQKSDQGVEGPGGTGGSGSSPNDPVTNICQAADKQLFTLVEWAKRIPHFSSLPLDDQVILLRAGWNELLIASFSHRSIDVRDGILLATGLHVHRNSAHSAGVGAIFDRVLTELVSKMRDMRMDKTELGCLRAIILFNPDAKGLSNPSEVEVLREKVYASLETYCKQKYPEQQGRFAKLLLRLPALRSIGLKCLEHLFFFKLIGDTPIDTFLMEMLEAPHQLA
Chain of Hepatocyte nuclear factor 4-alpha (Homo sapiens) (P41235 whole entry, looked up): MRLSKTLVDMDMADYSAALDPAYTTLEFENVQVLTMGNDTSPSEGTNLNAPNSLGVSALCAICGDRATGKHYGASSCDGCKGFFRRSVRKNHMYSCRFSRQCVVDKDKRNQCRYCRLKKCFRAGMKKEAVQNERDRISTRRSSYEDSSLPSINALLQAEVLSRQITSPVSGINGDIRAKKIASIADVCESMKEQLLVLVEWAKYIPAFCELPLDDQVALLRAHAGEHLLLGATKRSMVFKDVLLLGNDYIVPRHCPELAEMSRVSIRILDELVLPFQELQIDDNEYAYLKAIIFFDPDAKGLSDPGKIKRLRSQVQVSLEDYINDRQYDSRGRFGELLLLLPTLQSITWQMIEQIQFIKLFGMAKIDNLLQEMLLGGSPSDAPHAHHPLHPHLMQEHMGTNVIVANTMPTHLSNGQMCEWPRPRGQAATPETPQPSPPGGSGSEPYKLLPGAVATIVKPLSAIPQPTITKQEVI

With `Cl/C=C\CCl`, the result in [1], in [2], in [3], in assay [4], in [5] and in [6] was inactive. The outcome in assay [7], in assay [8], in assay [9], in [10], in [11] and in assay [12] was inactive. Besides, the call in [13] was inactive.

Regarding `CCC(Br)(CC)C(=O)NC(N)=O`, the molecule was called inactive in assay [2], in [4], in [5], in [14], in assay [9] and in assay [11]. The molecule was classed as inactive in assay [12], in assay [15], in [13], in [16] and in assay [17].

`O=P1(NCCCl)OCCCN1CCCl` (stereo not given): the result in [1], in assay [3], in [4], in assay [14], in assay [7] and in assay [8] was inactive. The molecule was called inactive in [10], in assay [11] and in [12].

Consider `Cc1ccc(C)c2ccccc12`, for which the molecule was called inactive in [1], in assay [2], in assay [4], in assay [5], in [14] and in assay [6]. Moreover, the molecule was called inactive in assay [7], in assay [11] and in [15]. The AC50 (commonly the concentration at which the activity in the assay is half-maximal) was 51.3 µM (active) in assay [12] and 83.3 µM (active) in assay [13].

On to `CCOP(=O)(OCC)Oc1ccc([N+](=O)[O-])cc1`, for which the call in assay [1], in [2], in assay [4], in [5], in assay [14] and in assay [6] was inactive. The molecule was classed as inactive in [7], in [9], in [10], in assay [11], in assay [12] and in assay [15]. Moreover, the result in assay [13], in assay [18], in assay [17], in [19] and in [20] was inactive.

For the molecule `O=C1Nc2ccc(Cl)cc2C(c2ccccc2)=NC1O` (stereo not given), the call in assay [1], in assay [5], in assay [6], in assay [9], in [12] and in [15] was inactive. Also, the molecule was called inactive in [13], in assay [16], in [18], in assay [17], in [19] and in assay [20]. In addition, the AC50 is 77.3 µM (active) in [17] and 86.7 µM (active) in assay [20].
